This is a sample that favours compounds with a hit; in the whole collection about 11% have one here.
MCF10A rereplic – inducers of DNA re-replication in MCF 10A breast cells. 350,000 tested, 2.9% active. MCF 10A DNA re-replication, Hoechst nuclear intensity, 48 h. Potency, µM (highest dose often 46.1 µM), without a hit: top-dose activity, positive = re-replication, most hits filed as activators; also: potency is read from the fitted curve at half-maximal effect; % of control where 0% means no effect; nearly all actives have a fitted effect of over 50% in size
SW480 rereplic – inducers of DNA re-replication in SW480 colon cancer cells. SW480 DNA re-replication, Hoechst DNA content imaging, 48 h. Potency, µM (titrated, usually from 46.1 µM), without a hit: at the highest dose re-replication activation, actives largely listed as activators. 340,000 tested, 1.8% active; also: potency is read from the fitted curve at half-maximal effect; % of control where 0% means no effect; nearly all actives have a fitted effect of over 55% in size
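Hoechst fluorescence of nuclei (405 nm excitation, 500-530 nm emission) measured by plate-scanning imager after 48 hr compound exposure at 37 C; re-replication scored as increased number of nuclei with elevated intensity.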
IL1B secr inh – inflammasome signaling inhibition, IL-1 beta readout. THP-1 LPS/ATP IL-1B secretion, AlphaLISA, 16 h; stronger effect = lower value. activity change, % at 57.5 µM. 360,000 tested, 4.7% active. AID 743279; in the data active = activity change below about -50%; inconclusive = mostly about -30% to -49%; also: % is scaled to controls: 0 for no effect and ±100 for the full control effect
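THP-1 cells pretreated 1 hr with compounds (up to 57.5 uM final), then stimulated with LPS (250 ng/mL final) plus ATP (1.25 mM final); secreted IL-1B measured by AlphaLISA after 16 hr, decreased signal indicating inhibition.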
RORgamma inh – inhibitors of mouse ROR gamma transcriptional activity; Drosophila S2 Gal4-RORgamma UAS-luciferase reporter, 20 h; Potency, µM (top dose mostly 53.6 µM), for the others: at the top dose activity change, negative = inhibition, hits mostly inhibitors; 310,000 tested, 5.4% active; AID 2551; also: potency is read from the fitted curve at half-maximal effect; % is scaled to controls: 0 for no effect and ±100 for the full control effect; nearly all actives have a fitted effect of over 60% in size
Target sequence (P51450 whole entry, looked up, the tested form may be a part): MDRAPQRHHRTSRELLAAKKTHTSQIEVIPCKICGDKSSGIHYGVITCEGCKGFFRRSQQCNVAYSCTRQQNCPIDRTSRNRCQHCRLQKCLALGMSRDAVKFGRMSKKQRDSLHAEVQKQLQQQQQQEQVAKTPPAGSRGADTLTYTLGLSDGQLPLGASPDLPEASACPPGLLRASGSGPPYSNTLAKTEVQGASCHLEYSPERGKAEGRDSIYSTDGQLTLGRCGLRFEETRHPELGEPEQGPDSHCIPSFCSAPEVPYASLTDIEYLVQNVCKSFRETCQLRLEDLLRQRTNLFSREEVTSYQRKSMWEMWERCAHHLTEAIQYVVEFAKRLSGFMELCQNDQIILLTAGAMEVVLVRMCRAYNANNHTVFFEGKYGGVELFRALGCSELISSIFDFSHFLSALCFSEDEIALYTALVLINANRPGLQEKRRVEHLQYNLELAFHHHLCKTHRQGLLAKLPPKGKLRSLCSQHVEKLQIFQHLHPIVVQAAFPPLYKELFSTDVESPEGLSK
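Stable Schneider cell line, Gal4 DNA-binding domain fused to ROR gamma, UAS-luciferase. Cmpd 1 hr RT → CuSO4 700 uM final → 20 hr RT → luciferase reagent 10 min → luminescence.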
Gal4-VP16 FLuc – Gal4-VP16 reporter inhibition counter-screen. Drosophila S2 Gal4-VP16 UAS-luciferase, luminescence, 20 h. Potency, µM (series often up to 53.6 µM), without a hit: at the top dose activity, negative = inhibition, hits mostly inhibitors. 310,000 tested, 3.5% active. AID 2546;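 also: Gal4-VP16 expression switched on by copper sulfate through the metallothionein promoter; potency is read from the fitted curve at half-maximal effect; % is scaled to controls: 0 for no effect and ±100 for the full control effect; nearly all actives have a fitted effect of over 50% in size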
Numbers without * were called inactive; ? = inconclusive; · = no result given; [ ] = another dose, or the depositor's remark. Unless noted, calls follow the shape of the dose curve; as a rule, active = well fitted curve in the direction sought with a large enough effect; inconclusive = small, poorly fitted or top-dose-only effect, or another doubt; inactive = no such curve, though single readings can be large; an effect the other way counts as inactive or inconclusive.

SMILES	MCF10A rereplic	SW480 rereplic	IL1B secr inh	RORgamma inh	Gal4-VP16 FLuc
O=C(Oc1ccccc1C(=O)Nc1ccccc1)c1ccc(Br)c([N+](=O)[O-])c1	?	1.6%	-73.1*	15.5%	?
Fc1cccc(-c2cc3nc4c(c(N5CCC6(CC5)OCCO6)n3n2)CCCC4)c1	-4.6%	7.1%	-70.1*	4.7%	13.0%
CC(=O)c1ccc(Oc2cc(-c3ccccc3)nc(-c3ccccc3)n2)cc1	1.3%	20.6µM*	-10.6	17.1%	-2.1%
COc1ccc(-c2nnc3n2N=C(c2ccc(OC)c(OC)c2)CS3)cc1	·	·	·	-33.9%	3.8%
COc1ccccc1/C=C/C=N/NC(=O)c1ccncc1	-23.1%	-18.1%	-24.7	5.62µM*	11.2µM*
Cc1ccc(C(=O)Nc2ccc(N3CCN(C(=O)c4ccco4)CC3)cc2)cc1	-3.3%	1.3%	-18.2	10.9%	-14.6%
Cc1nc2ccccn2c1C(=O)N/N=C/c1ccc([N+](=O)[O-])o1	?	?	28.5	14.1µM*	?
COc1cccc(S(=O)(=O)N2C[C@H](O)COC[C@H]3O[C@@H](CC(=O)N4CCN(C)CC4)CC[C@@H]32)c1	·	·	0.0	·	·
CCOc1cc(C(=O)N/N=C/C(Br)=C/c2ccccc2)cc(OCC)c1OCC	1.3µM*	?	-51.1*	10.8%[10 µM]	1.8%
CSc1ccc(-c2sc(Nc3ccccc3)n[n+]2-c2ccccc2)cc1	?	-4.2%[9.22 µM]	-10.6	-5.8%	-9.5%
Cc1ccn2c(C(=O)NN=C3CCN(C)CC3)c(C)nc2c1	-5.8%	?	2.5	3.6%	-22.4%
CC(=O)NC(=S)Nc1ccc(NC(=S)NC(=O)/C=C/c2ccco2)cc1	-3.5%	14.3%	62.0	?	-16.0%
C=C(C(C)=O)C(O)/C=C/c1ccco1 (centres undefined)	·	·	·	-18.0%	-9.3%
O=C(O)c1ccccc1C(=O)OCC1CCC(=NO)CC1 (centres undefined)	·	·	5.4	·	·
FC(F)(F)c1cnc(N2CCCN(C(=S)Nc3ccccc3)CC2)c(Cl)c1	?	?	-70.9*	7.94µM*	?
NCCCCC(N)C(=O)NC(Cc1ccc(O)cc1)C(=O)NC(CCCCN)C(=O)O (centres undefined)	·	·	·	-4.2%	0.7%
CC(=O)c1cccc(S(=O)(=O)N2CCCC(c3nc4c(nnn4Cc4cccc(Cl)c4)c(=O)[nH]3)C2)c1 (centres undefined)	3.0%	-9.8%	?	0.6%	-6.4%
Cc1cc2cc(CN(Cc3cccs3)C(=S)NCC3CCCO3)c(=O)[nH]c2cc1C (centres undefined)	23.8%	-1.3%	-65.9*	35.0%	0.1%
S=c1[nH]nc(-c2ccccn2)n1/N=C/c1ccc(-c2ccccc2Cl)o1	15.2%	-5.0%	-1.5	8.91µM*	-4.4%
CN(C)S(=O)(=O)Oc1cccc(C(=O)Nc2ccc(Cl)c(Cl)c2)c1	26.8%	21.8%	-88.3*	?	?
O=C(c1ccc(Cl)cc1)C1CCCN(Cc2cccn2-c2ccccn2)C1 (centres undefined)	5.6%	2.1%	-80.4*	-10.0%	1.3%
CCC(=O)N1CCCC(C)(C(=O)Nc2ccc3oc(CC)nc3c2)C1 (centres undefined)	·	·	42.5	·	·
CC(C)C(=O)NC(=S)Nc1ccc(S(=O)(=O)N(C)Cc2ccccc2)cc1	?	?	19.2	14.1µM*	?
COc1ccc(C(O)c2nc(-c3cccc(F)c3)cs2)cc1 (centres undefined)	·	·	-93.3*	·	·
CCNc1nc(N)c(C(=O)c2ccc(Cl)s2)s1	0.92µM*	?	-96.4*	-7.3%	?
COC(=O)c1c(C)oc2ccc(N(C(=O)Oc3ccccc3)S(=O)(=O)c3ccc(Cl)c([N+](=O)[O-])c3)cc12	?	3.2%	-104.6*	5.3%	-3.5%
O=C(CCCOc1ccc(Cl)cc1Cl)N/N=C/c1ccco1	4.8%	-6.8%	-1.6	18.6%	5.6%
Cc1ccc(/C=N/NC(=O)c2nnn(-c3nonc3N)c2CSc2ccccc2)cc1	8.5%	-7.0%	7.0	-17.8%	-0.6%
